# The panel holds about 83,000 compounds, 20% with a hit somewhere; the sample as a whole holds those more often.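 Treatment: one concentration, 48 hours, 96-well format. Scoring: percent growth, with anything below 10 considered active.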 The source made the active and inactive calls.
# System: OVCAR-3 ovarian
# Assay: NCI-60 one-dose screen, 48 h (100 = growth as untreated, 0 = no growth, -100 = all killed)
# Conditions: 10 µM unless noted
row,SMILES,growth
1,Cc1ccc(NC(=O)c2ccc(CN3CCN(C)CC3)c(C(F)(F)F)c2)cc1Oc1ccc(-c2[nH]nc3ncnc(N)c23)cc1,113% (inactive)
2,COc1ccc([C@H]2c3[nH]c4ccccc4c3C[C@@H]3C(=O)N(C4CCN(Cc5ccccc5)CC4)CC(=O)N23)c(OC)c1,80.4% (inactive)
3,IP(CCCSc1n(Cc2ccc3ccccc3c2)c(-c2ccccc2)c(-c2ccccc2)[n+]1Cc1ccc2ccccc2c1)(c1ccccc1)(c1ccccc1)c1ccccc1,8.3% (active)
4,COc1cc(/C=N/n2cnc3oc(-c4ccccc4)cc3c2=N)cc(CN2CCN(C)CC2)c1O,110% (inactive)
5,COC1=C(c2ccccc2)C(=O)C(OC)=C(c2ccccc2)C1=O,72.6% (inactive)
6,CC(C)=CCc1c(O)c(CC=C(C)C)c2c(c1O)C(=O)C1=C[C@@H]3C[C@H]4C(C)(C)O[C@@](C/C=C(\C)C(=O)O)(C3=O)[C@@]14O2,-55% (active)
7,CN1C(=O)N(C)C2C1NN=c1s/c(=C\c3ccccn3)c(=O)n12 (configuration not stated),115% (inactive)
8,CC(=O)NC(C)(C)C(=O)N[C@@H](C)C(=O)NC(C)(C)C(=O)N[C@@H](C)C(=O)NC(C)(C)C(=O)N[C@@H](C)C(=O)N[C@@H](CCC(N)=O)C(=O)NC(C)(C)C(=O)N[C@H](C(=O)NC(C)(C)C(=O)NCC(=O)N[C@@H](CC(C)C)C(=O)NC(C)(C)C(=O)N1CCC[C@H]1C(=O)N[C@H](C(=O)NC(C)(C)C(=O)NC(C)(C)C(=O)N[C@@H](CCC(N)=O)C(=O)N[C@@H](CCC(N)=O)C(=O)N[C@H](CO)CC1CCCCC1)C(C)C)C(C)C,35% [5 µM] (inactive)
9,O=C(NCCCNc1cc(-c2cn(-c3ccccc3)nc2-c2cccc(O)c2)ccn1)Nc1cc(C(F)(F)F)cc(C(F)(F)F)c1,86.5% (inactive)
10,Oc1ccc(CSc2nnc(-c3cnccn3)o2)c2cccnc12,11.9% (inactive)
11,O=C(O)c1ccc(-n2cc(CNc3ccc(Cl)cc3)c(-c3ccc(F)cc3)n2)cc1,105% (inactive)
12,N/C(=N\OC(=O)CSc1nc2ccccc2s1)c1ccc2ccccc2c1,116% (inactive)
13,CC[C@@](C)(NC(=O)C(C)(C)NC(=O)[C@@H](NC(=O)[C@@H]1CCCN1C(=O)C(C)(C)NC(=O)[C@H](CC(C)C)NC(=O)CNC(=O)C(C)(C)NC(=O)[C@@H](NC(=O)C(C)(C)NC(=O)[C@H](CCC(N)=O)NC(=O)[C@H](C)NC(=O)C(C)(C)NC(=O)[C@H](C)NC(=O)C(C)(C)NC(=O)[C@@H]1CCCN1C(=O)C(C)(C)NC(C)=O)C(C)C)C(C)C)C(=O)N[C@@H](CCC(N)=O)C(=O)N[C@@H](CCC(N)=O)C(=O)N[C@H](CO)Cc1ccccc1,14.6% [4.25 µM] (inactive)
14,COc1ccc(-c2nn(-c3ccccc3)cc2/C=C/C(=O)c2ccc(NC(=O)CCCCCCC(=O)NO)cc2)cc1,96.2% (inactive)
15,Nc1ccc(-c2nnc(SCc3ccc(O)c4ncccc34)o2)cc1,7.75% (active)
16,C=C1C(=O)O[C@@H]2/C=C(/C)C3=CC(=O)[C@@](C)(C[C@H](OC(=O)/C(C)=C\C)[C@@H]12)O3,2.79% (active)
17,O=C(CCCCCCN1CC(=O)N2[C@@H](c3cccc(Cl)c3)c3[nH]c4ccccc4c3C[C@H]2C1=O)NO,36.3% (inactive)
18,CS(=O)(=O)c1ccc(-c2nn(-c3ccccc3)cc2/C=N/NC(=O)c2ccncc2)cc1,109% (inactive)
19,CC(C)=CCc1c2c(c(O)c3c1O[C@]14C(=C[C@@H]5C[C@H]1C(C)(C)O[C@@]4(C/C=C(/C)C(=O)O)C5=O)C3=O)CC(O)C(C)(C)O2 (some centres not stated),-96.4% (active)
20,C=C(C)C(=O)O[C@H]1C[C@@]2(C)OC(=CC2=O)/C(CO)=C\[C@H]2OC(=O)C(=C)[C@H]12,-93.6% (active)
21,COc1ccc(-c2nnc(SCc3ccc(O)c4ncccc34)o2)cc1,21.6% (inactive)
22,Nc1ccc(-c2nnc(SCc3ccc(O)c4ncccc34)n2-c2ccccc2)cc1,19.2% (inactive)
23,CC(C)N=C(N/C(N)=N/c1nc2ccccc2s1)NC(C)C,104% (inactive)
24,COc1cc(/C=C/C(=O)c2ccc(NC(=O)CSc3nnc(-c4ccc5nc(-c6ccccc6)[nH]c5c4)o3)cc2)cc(OC)c1OC,72.1% (inactive)
25,CC(=O)c1ccc(NC(=O)COc2ccc(C3SCC(=O)N3c3ccc(Br)cc3)cc2)cc1 (configuration not stated),121% (inactive)
26,COc1ccc(Cn2cc3c(c2-c2ccccc2)CCCc2cnoc2-3)cc1,22% (inactive)
27,O=C(CSc1ccc(-c2nc3ccccc3[nH]2)cn1)N1CCN(c2ccccc2F)CC1,50.7% (inactive)

# Reference: PubChem BioAssay (NCI)
